This note sets out measurements from PubChem BioAssay (EPA / NIEHS).

Assay [1] can be described thus: ATG_PPRE_CIS: Attagene CIS-FACTORIAL HepG2 Assay for human Peroxisome Proliferator-activated Response Element (PPRE) (AID 2282958). To be noted: HepG2 PPRE cis-element reporter, Attagene transcription factor profiling; actives raise or lower the signal. The method in brief: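 After human HepG2 hepatoma cells were transiently transfected with cis-promoter reporter constructs, they were exposed to test chemicals for 24 hours. Reporter RNA was then reverse-transcribed, PCR-amplified, FAM-labeled, HpaI-digested and quantified by capillary electrophoresis.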

The nature of assay [2]: ATG_RORE_CIS: Attagene CIS-FACTORIAL HepG2 Assay for human RAR-related Orphan Receptor Element (RORE) (AID 2282959). The following applies: HepG2 Attagene cis-factorial RORE reporter, mRNA; actives raise or lower the signal. The gist of the method:
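Measured here: transcript induction of a cis-regulated reporter in HepG2 cells transiently transfected via FuGene 6. After 24 h, RNA was processed by RT-PCR and fluorescent capillary electrophoresis; DMSO defined baseline activity.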

Assay [3] in a line: ATG_Sox_CIS: Attagene CIS-FACTORIAL HepG2 Assay for human SRY-box transcription factor (SOX) (AID 2282960). The following applies: HepG2 Attagene cis-factorial SOX reporter, mRNA; actives raise or lower the signal. The method in brief: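 Using transiently transfected HepG2 cells, reporter transcription driven by cis elements was assessed 24 h after dosing. Signal was fluorescence of capillary-separated RT-PCR products, with DMSO defining baseline activity.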

For assay [4], the target named is Transcription factor Sp1 (Homo sapiens) (UniProt P08047). Description: ATG_Sp1_CIS: Attagene CIS-FACTORIAL HepG2 Assay for human Specificity Protein 1 (Sp1) (AID 2282961). The following applies: HepG2 Sp1 cis-reporter transcription, actives raise or lower the signal. The gist of the method:
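After transient transfection of HepG2 cells with cis-promoter reporter units and 24 h chemical treatment, reporter transcripts were quantified by RT-PCR and capillary electrophoresis fluorescence. Gain- and loss-of-signal fitted against DMSO.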

Assay [5] addresses Signal transducer and activator of transcription 3 (Homo sapiens) (UniProt P40763). Description: ATG_STAT3_CIS: Attagene CIS-FACTORIAL HepG2 Assay for human Signal Transducer and Activator of Transcription 3 (STAT3) (AID 2282963). To be noted: HepG2, Attagene cis-factorial STAT3 reporter transcription; actives raise or lower the signal. The method in brief: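 Transcript-level reporter assay. HepG2 transient MRTU transfection, 24 h exposure, fluorescence detection after RT-PCR and CE; DMSO baseline.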

Assay [6] is described as follows: ATG_TA_CIS: Attagene CIS-FACTORIAL HepG2 Assay for human TA Basal Promoter (AID 2282964). The following applies: HepG2 Attagene CIS-factorial TA basal promoter reporter; actives raise or lower the signal. The method in brief: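 Multiplexed mRNA reporter assay, HepG2, 24 h. Reporter cDNA amplified, 6-FAM primer-extended, HpaI-cut, CE-sized; DMSO = negative control and baseline.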

Assay [7] in a line: ATG_TCF_b_cat_CIS: Attagene CIS-FACTORIAL HepG2 Assay for human T-Cell-Factor with beta-catenin (TCF/b-cat) (AID 2282965). To be noted: HepG2 TCF/beta-catenin cis-reporter transcription, actives raise or lower the signal. The method in brief: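 HepG2 cells transiently transfected with multiple cis-promoter-regulated reporter transcription units, so endogenous transcription factor activity is measured. Reporter mRNA read 24 hours after dosing by RT-PCR, fluorescent labelling and capillary electrophoresis; bidirectional fitting against DMSO.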

A short description of assay [8]: ATG_TAL_CIS: Attagene CIS-FACTORIAL HepG2 Assay for human TAL Basal Promoter (AID 2282966).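 Note: background control endpoint measuring basal TAL promoter reporter mRNA not a specific factor.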 To be noted: HepG2 Attagene cis-factorial TAL promoter reporter; actives raise or lower the signal. The method in brief:
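In this cell-based multiplex, HepG2 liver cells bearing cis-promoter reporter constructs are dosed for 24 hours. Total RNA is reverse-transcribed and amplified, labelled fragments are sized by capillary electrophoresis, and signal changes are fitted bidirectionally versus DMSO.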

Assay [9] can be described thus: ATG_TGFb_CIS: Attagene CIS-FACTORIAL HepG2 Assay for human Transforming Growth Factor (TGF) (AID 2282967). The following applies: HepG2 Attagene CIS TGFb reporter, mRNA transcription; actives raise or lower the signal. The method in brief: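 Transcript-level reporter readout: HepG2 transfectants, 24 h exposure, RNA to cDNA, reporter-specific PCR, fluorescent primer extension, capillary sizing against ROX standards. Gain- or loss-of-signal relative to DMSO.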

Assay [10] can be described thus: ATG_VDRE_CIS: Attagene CIS-FACTORIAL HepG2 Assay for human Vitamin D Receptor Element (VDRE) (AID 2282968). To be noted: HepG2 VDRE cis-reporter transcription, actives raise or lower the signal. The method in brief:
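RT-PCR/CE readout of reporter mRNA; HepG2, transient transfection, 24 h dosing; DMSO baseline; bidirectional analysis.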

Assay [11] concerns the target Nuclear receptor subfamily 1 group I member 3 (Homo sapiens) (UniProt Q14994). Briefly: ATG_CAR_TRANS: Attagene TRANS-FACTORIAL HepG2 Assay for human Constitutive Androstane Receptor (CAR) (AID 2282969; active = hit-call score of the fitted dose curve at least 0.9, where 1 is the maximum;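 note: activators raise reporter mRNA above DMSO so AC50 marks induction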). The following applies: HepG2 Attagene TRANS-FACTORIAL CAR reporter. The gist of the method:
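HepG2 cells transiently transfected with multiplexed GAL4-UAS reporter units expressing chimeric NR-Gal4 proteins; compound exposure 24 h. Reporter mRNA measured by RT-PCR, 6-FAM labelling, HpaI digestion and capillary electrophoresis; gain-of-signal fitted against DMSO baseline.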

Assay [12] concerns the target X-box-binding protein 1 (Homo sapiens) (UniProt P17861). Description: ATG_Xbp1_CIS: Attagene CIS-FACTORIAL HepG2 Assay for human X-box Binding Protein 1 (XBP1) (AID 2282972). To be noted: HepG2 XBP1 cis-element reporter, Attagene multiplex; actives raise or lower the signal. The gist of the method:
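HepG2, transient MRTU transfection (cis-promoter driven), 24 h compound exposure. Total RNA → oligo(dT) RT → PCR → 6-FAM labeling → HpaI cut → CE. Bidirectional fit vs DMSO.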

Assay [13] can be described thus: ATG_M_19_TRANS: Attagene TRANS-FACTORIAL HepG2 Assay for M19 Transcription Factor (Internal Marker) (AID 2282974; active = hit-call score of the fitted dose curve at least 0.9, where 1 is the maximum). The following applies: HepG2 Attagene TRANS-FACTORIAL M19 internal marker reporter. The gist of the method:
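Gain-of-signal in reporter mRNA, relative to DMSO, was scored from capillary electrophoresis fluorescence. HepG2 cells carried transiently transfected multiple reporter transcription units and were incubated with test chemicals for 24 h.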

The target of assay [14] is Glucocorticoid receptor (Homo sapiens) (UniProt P04150). Description: ATG_GR_TRANS: Attagene TRANS-FACTORIAL HepG2 Assay for human Glucocorticoid Receptor (GR) (AID 2282978; active = hit-call score of the fitted dose curve at least 0.9, where 1 is the maximum;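 note: activators score as hits since higher reporter transcript over DMSO is fitted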). To be noted: HepG2 Attagene TRANS GR reporter, mRNA transcription. The gist of the method:
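HepG2 transient transfection, multiple reporter units, GAL4-UAS under NR-GAL4 chimera control. 24 h treatment. Reporter mRNA by RT-PCR/CE fluorescence, DMSO as negative control.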

The nature of assay [15]: ATG_GAL4_TRANS: Attagene TRANS-FACTORIAL HepG2 Assay for GAL4 (Internal Marker) (AID 2282976; active = hit-call score of the fitted dose curve at least 0.9, where 1 is the maximum). The following applies: HepG2 Attagene TRANS GAL4 internal marker reporter. The gist of the method:
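RT-PCR/capillary electrophoresis readout of reporter mRNA. HepG2, transient MRTU transfection (GAL4-UAS reporters), 24 h compound exposure. Background-control endpoint, positive direction vs DMSO baseline.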

Assay [16] can be described thus: ATG_SREBP_CIS: Attagene CIS-FACTORIAL HepG2 Assay for human Sterol Regulatory Element Binding (SREBP) (AID 2282962). To be noted: HepG2 Attagene cis-factorial SREBP reporter, mRNA; actives raise or lower the signal. The gist of the method: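 Transfected HepG2 (cis-regulated reporter library, endogenous TFs) → compound 24 h → total RNA → oligo(dT) RT → reporter-specific PCR → FAM primer extension, HpaI cut → CE fluorescence. Fit bidirectional vs DMSO.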

Assay [17] concerns the target Bile acid receptor (Homo sapiens) (UniProt Q96RI1). Description: ATG_FXR_TRANS: Attagene TRANS-FACTORIAL HepG2 Assay for Farnesoid X Receptor (FXR) (AID 2282979; active = hit-call score of the fitted dose curve at least 0.9, where 1 is the maximum;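 note: hits raise reporter mRNA above DMSO so AC50 marks FXR activation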). The following applies: HepG2 Attagene TRANS FXR-GAL4 reporter transcription. The gist of the method: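 Read-out: fluorescent reporter transcripts quantified by capillary electrophoresis after RT-PCR of total RNA. Source cells were HepG2 transiently carrying chimeric NR-GAL4 plus GAL4-UAS reporter units, dosed 24 h. Activity fitted upward relative to DMSO baseline.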

Assay [18] addresses Steroid hormone receptor ERR1 (Homo sapiens) (UniProt P11474). Briefly: ATG_ERRa_TRANS: Attagene TRANS-FACTORIAL HepG2 Assay for human Estrogen-Related Receptor alpha (ERRa) (AID 2282971; active = hit-call score of the fitted dose curve at least 0.9, where 1 is the maximum). To be noted: HepG2 Attagene TRANS reporter, ERRa transactivation. The method in brief:
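Transfected HepG2, 24 h dosing, ERRa-Gal4 chimera driving GAL4-UAS reporter. Readout: reporter mRNA via RT-PCR plus capillary electrophoresis (fluorescence). Positive direction vs DMSO control.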

Assay [19] addresses Estrogen-related receptor gamma (Homo sapiens) (UniProt P62508). Briefly: ATG_ERRg_TRANS: Attagene TRANS-FACTORIAL HepG2 Assay for human Estrogen-Related Receptor gamma (ERRg) (AID 2282977; active = hit-call score of the fitted dose curve at least 0.9, where 1 is the maximum;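 note: hits increase reporter signal over DMSO so potencies reflect activators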). The following applies: HepG2 Attagene TRANS reporter, ERRg transactivation. The method in brief: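 HepG2 cells transiently transfected with multiplexed GAL4-UAS reporter units driven by chimeric NR-Gal4 proteins; 24 h exposure. Reporter mRNA quantified by RT-PCR, fluorescent labelling, HpaI digestion and capillary electrophoresis; gain of signal vs DMSO.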

For assay [20], the target named is Estrogen receptor (Homo sapiens) (UniProt P03372). Briefly: ATG_ERa_TRANS: Attagene TRANS-FACTORIAL HepG2 Assay for human Estrogen Receptor alpha (ERa) (AID 2282970; active = hit-call score of the fitted dose curve at least 0.9, where 1 is the maximum). The following applies: HepG2 Attagene TRANS ERa GAL4 reporter, mRNA. The gist of the method: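 After 24 h of compound treatment, RNA from HepG2 cells bearing transfected GAL4-UAS reporter constructs is converted to cDNA, amplified and fluorescently labelled. Capillary electrophoresis resolves the ERa-linked reporter; DMSO serves as negative control.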

Molecules are shown by their SMILES. Records with an inconclusive call do not appear. Activity calls are given as the source filed them. Rule for the calls, unless noted: active = hit-call score of the fitted dose curve at least 0.9, where 1 is the maximum; inactive = score below 0.9.

Chain of Signal transducer and activator of transcription 3 (Homo sapiens) (P40763 whole entry, looked up): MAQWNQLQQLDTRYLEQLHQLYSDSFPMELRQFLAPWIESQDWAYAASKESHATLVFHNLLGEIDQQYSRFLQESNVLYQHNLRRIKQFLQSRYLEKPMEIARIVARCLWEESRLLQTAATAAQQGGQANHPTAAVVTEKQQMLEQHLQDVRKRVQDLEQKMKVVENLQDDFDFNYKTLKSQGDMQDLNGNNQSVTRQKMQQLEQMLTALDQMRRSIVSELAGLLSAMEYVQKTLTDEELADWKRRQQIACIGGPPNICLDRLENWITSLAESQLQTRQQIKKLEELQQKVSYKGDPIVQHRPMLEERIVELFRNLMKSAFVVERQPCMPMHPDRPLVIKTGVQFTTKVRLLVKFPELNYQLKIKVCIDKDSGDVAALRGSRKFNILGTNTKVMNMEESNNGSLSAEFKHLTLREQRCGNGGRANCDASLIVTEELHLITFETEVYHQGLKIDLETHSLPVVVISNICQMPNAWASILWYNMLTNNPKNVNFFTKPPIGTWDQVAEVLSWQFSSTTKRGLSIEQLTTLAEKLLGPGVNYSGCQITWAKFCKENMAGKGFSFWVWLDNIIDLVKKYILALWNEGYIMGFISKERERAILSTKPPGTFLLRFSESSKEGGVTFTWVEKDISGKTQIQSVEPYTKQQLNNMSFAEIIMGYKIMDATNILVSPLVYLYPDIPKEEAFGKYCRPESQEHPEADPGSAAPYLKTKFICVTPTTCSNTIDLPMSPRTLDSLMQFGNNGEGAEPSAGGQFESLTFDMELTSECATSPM
Chain of Bile acid receptor (Homo sapiens) (Q96RI1 whole entry, looked up, the tested form may be a part): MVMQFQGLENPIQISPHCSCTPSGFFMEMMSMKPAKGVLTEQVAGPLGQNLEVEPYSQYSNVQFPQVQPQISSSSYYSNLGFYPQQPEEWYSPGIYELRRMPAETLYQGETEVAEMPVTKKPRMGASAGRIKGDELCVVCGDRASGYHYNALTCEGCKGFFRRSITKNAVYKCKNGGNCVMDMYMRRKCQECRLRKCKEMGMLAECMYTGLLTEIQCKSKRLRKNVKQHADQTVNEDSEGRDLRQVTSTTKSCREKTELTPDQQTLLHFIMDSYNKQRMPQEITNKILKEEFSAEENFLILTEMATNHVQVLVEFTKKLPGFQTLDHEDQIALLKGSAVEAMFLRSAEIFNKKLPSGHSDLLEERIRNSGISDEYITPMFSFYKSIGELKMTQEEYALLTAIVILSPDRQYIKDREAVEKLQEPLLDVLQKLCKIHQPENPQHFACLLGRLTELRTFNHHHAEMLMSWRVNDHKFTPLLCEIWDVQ
Chain of Glucocorticoid receptor (Homo sapiens) (P04150 whole entry, looked up, the tested form may be a part): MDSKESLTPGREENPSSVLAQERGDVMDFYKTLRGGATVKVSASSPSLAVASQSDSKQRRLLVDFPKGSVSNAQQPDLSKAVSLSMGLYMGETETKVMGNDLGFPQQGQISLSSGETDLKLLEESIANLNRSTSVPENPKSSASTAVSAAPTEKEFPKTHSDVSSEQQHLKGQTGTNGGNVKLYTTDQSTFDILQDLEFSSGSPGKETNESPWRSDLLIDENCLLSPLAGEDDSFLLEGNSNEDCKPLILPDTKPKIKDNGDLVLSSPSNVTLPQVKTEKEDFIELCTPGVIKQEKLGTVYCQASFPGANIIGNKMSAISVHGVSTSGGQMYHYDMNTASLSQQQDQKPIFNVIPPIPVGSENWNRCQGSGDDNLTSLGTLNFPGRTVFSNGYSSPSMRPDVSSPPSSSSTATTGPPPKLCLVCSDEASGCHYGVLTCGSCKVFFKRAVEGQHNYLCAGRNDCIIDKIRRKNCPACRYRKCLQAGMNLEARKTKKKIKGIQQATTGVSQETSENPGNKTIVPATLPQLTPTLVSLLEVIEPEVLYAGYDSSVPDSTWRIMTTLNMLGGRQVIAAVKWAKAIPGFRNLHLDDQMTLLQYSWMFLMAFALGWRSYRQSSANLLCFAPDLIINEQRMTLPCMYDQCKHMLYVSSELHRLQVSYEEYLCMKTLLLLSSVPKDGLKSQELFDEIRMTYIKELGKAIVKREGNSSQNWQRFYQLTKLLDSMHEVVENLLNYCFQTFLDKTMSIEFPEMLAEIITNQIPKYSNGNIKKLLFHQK
Chain of Transcription factor Sp1 (Homo sapiens) (P08047 whole entry, looked up): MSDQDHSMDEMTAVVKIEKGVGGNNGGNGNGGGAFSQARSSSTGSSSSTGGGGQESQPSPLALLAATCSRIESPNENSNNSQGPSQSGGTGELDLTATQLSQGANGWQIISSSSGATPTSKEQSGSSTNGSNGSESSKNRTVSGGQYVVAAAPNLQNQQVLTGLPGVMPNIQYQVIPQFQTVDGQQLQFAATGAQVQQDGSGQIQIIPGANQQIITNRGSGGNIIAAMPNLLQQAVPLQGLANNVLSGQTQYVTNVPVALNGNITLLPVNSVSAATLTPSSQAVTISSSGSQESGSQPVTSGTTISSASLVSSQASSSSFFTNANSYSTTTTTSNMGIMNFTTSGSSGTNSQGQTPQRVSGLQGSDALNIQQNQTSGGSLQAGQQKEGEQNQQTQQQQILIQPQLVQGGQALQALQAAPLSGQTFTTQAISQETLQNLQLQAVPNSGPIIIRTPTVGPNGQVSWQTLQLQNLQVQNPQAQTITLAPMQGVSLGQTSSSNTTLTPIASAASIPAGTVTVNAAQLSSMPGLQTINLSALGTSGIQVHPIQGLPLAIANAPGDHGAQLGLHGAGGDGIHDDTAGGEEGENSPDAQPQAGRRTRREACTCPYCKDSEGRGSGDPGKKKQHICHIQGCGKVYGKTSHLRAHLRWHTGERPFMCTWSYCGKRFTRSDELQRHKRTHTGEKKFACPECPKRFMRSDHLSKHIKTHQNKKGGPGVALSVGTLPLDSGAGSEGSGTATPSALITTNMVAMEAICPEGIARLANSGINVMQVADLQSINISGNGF
Chain of Nuclear receptor subfamily 1 group I member 3 (Homo sapiens) (Q14994 whole entry, looked up, the tested form may be a part): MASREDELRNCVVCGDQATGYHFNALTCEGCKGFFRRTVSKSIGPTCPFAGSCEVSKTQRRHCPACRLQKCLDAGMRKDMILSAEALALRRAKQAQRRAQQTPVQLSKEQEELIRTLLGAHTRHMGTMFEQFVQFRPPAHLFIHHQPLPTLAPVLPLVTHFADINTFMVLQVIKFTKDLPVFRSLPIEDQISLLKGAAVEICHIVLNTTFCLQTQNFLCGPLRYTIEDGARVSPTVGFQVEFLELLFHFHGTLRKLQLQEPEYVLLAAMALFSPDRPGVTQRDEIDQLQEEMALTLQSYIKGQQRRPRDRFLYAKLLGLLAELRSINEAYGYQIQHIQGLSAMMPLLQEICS
Chain of X-box-binding protein 1 (Homo sapiens) (P17861 whole entry, looked up): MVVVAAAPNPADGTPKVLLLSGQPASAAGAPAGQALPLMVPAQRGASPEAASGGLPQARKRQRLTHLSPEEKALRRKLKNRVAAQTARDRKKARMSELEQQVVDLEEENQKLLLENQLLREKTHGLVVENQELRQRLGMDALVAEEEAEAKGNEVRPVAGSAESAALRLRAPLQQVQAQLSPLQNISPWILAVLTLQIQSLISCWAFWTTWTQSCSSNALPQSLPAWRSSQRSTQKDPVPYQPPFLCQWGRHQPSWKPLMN
Chain of Estrogen receptor (Homo sapiens) (P03372 whole entry, looked up, the tested form may be a part): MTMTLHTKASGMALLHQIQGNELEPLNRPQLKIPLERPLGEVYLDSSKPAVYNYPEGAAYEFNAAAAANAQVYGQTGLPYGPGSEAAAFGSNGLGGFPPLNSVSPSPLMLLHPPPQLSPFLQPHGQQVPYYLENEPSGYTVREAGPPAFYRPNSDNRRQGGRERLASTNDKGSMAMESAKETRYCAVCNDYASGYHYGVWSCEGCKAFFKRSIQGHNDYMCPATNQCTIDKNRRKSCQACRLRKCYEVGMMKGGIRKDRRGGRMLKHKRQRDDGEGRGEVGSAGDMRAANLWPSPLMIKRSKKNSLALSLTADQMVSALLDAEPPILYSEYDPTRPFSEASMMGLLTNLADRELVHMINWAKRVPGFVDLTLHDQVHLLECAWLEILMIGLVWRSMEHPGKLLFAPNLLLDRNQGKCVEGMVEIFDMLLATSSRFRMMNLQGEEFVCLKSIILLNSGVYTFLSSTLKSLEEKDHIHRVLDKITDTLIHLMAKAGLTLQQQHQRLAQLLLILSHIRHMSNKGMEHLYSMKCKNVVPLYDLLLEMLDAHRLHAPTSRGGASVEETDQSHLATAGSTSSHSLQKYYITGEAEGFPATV
Chain of Steroid hormone receptor ERR1 (Homo sapiens) (P11474 whole entry, looked up, the tested form may be a part): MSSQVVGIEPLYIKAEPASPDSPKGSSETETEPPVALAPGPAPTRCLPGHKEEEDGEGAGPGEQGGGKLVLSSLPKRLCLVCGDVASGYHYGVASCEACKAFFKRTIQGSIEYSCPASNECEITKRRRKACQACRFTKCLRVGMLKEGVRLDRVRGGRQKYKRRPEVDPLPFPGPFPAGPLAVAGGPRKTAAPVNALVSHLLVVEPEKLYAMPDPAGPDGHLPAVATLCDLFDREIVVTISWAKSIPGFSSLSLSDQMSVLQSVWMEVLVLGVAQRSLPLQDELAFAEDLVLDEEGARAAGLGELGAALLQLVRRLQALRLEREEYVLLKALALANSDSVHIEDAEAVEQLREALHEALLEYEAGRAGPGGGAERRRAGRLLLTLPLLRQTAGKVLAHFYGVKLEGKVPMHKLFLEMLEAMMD
Chain of Estrogen-related receptor gamma (Homo sapiens) (P62508 whole entry, looked up, the tested form may be a part): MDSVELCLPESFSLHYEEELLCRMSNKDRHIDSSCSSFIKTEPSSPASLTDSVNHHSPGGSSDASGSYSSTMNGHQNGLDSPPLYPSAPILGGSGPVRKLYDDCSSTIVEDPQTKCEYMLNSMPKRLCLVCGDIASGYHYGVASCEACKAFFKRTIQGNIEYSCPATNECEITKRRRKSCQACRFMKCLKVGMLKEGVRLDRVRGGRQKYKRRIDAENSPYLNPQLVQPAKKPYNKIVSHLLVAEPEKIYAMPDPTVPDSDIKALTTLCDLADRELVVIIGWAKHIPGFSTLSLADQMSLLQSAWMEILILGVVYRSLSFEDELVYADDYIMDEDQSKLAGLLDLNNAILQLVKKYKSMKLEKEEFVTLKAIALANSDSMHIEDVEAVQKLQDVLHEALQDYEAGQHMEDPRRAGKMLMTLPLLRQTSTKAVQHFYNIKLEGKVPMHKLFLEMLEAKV

For `Oc1ccccc1O`, the compound was classed as inactive in assay [1], in [3], in assay [4], in [5], in [6] and in assay [7]. The compound was classed as inactive in assay [8], in [9], in assay [11], in [13] and in assay [14]. Also, the AC50 in [2] was 23.2 µM (active); in [10], 27.5 µM (active); in assay [12], 35.7 µM (active).

Regarding `N[C@@H](Cc1c[nH]c2ccccc12)C(=O)O`, the outcome in assay [1], in assay [2], in assay [3], in assay [4], in assay [5] and in assay [6] was inactive. Moreover, the result in assay [7], in assay [8], in [9], in assay [10], in assay [13] and in [15] was inactive.

Take `O=Cc1ccccc1C=O`: the call in assay [1], in assay [2], in assay [3], in [4], in [16] and in assay [5] was inactive. Besides, the compound was called inactive in [6], in [7], in [8], in assay [9], in assay [12] and in [15].

Consider `O=C(O)c1cccnc1`, for which the outcome in assay [1], in assay [2], in [3], in assay [4], in assay [16] and in assay [5] was inactive. Moreover, the compound was called inactive in [6], in [7], in [8], in assay [9], in [11] and in [13]. The compound was classed as inactive in assay [15] and in assay [17].

For the compound `Cc1cc(SC2=C(O)C[C@@](CCc3ccc(N)cc3)(C(C)C)OC2=O)c(C(C)(C)C)cc1CO`, the AC50 in [1] is 57.6 µM (active); in [4], 29.1 µM (active); in assay [10], 5.63 µM (active). In addition, the outcome in [2], in assay [3], in assay [5], in assay [6], in assay [7] and in [8] was inactive. Also, the compound was called inactive in [9], in [18], in assay [13] and in assay [19].

For `O=C1c2c(O)cccc2Cc2cccc(O)c21`, the compound was classed as inactive in [1], in assay [2], in [3], in assay [4], in assay [16] and in assay [5]. For the same compound, the call in [6], in [7], in assay [8], in [9], in [15] and in [14] was inactive.

In the case of `Cn1cnc2c1c(=O)[nH]c(=O)n2C`, the compound was called inactive in assay [1], in [2], in assay [3], in [4], in assay [5] and in assay [6]. Further, the result in [7], in assay [8], in assay [9], in assay [10], in assay [15] and in assay [14] was inactive. Moreover, the compound was classed as inactive in assay [17].

On to `O=C(NS(=O)(=O)/C=C/c1cccs1)c1ccc(F)cc1Br`, for which the result in assay [1], in assay [2], in assay [3], in assay [4], in [5] and in [6] was inactive. For the same compound, the outcome in assay [8], in [9], in [10], in assay [11], in [20] and in assay [12] was inactive. In addition, the call in assay [13] and in assay [15] was inactive. Also, the AC50 in assay [7] was 11.4 µM (active).

For `CCCCCCC(CCCCCCCCCCC(=O)OCC(COC(C)=O)OC(C)=O)OC(C)=O` (configuration not stated), the AC50 in assay [1] was 39.6 µM (active); in [7], 50 µM (active). Besides, the outcome in [2], in assay [3], in assay [4], in assay [5], in assay [6] and in assay [8] was inactive. For the same compound, the compound was called inactive in assay [9], in assay [10], in assay [14] and in [17].

A word on the AC50: it is the concentration giving half of the maximal activity seen.
